# Source: PubChem (NMMLSC)
# Shown are actives, neighbours in structure and some others; about 3.5% of the full set was active somewhere.
# Autofluor counter: compound fluorescence in toxin protease inhibitor counterscreen; compound autofluorescence counterscreen, microsphere flow cytometry; hits give high values; fluorescence intensity (concentration not given with the values); 360,000 compounds, 3.1% hits; in the data active = fluorescence intensity above about 16000; inconclusive = no clear call, values can overlap the other calls
# BoNT-A LC inh2: inhibitors of Botulinum neurotoxin A light chain protease. multiplex microsphere protease substrate cleavage, flow cytometry. inhibition, % at 10 µM. 360,000 compounds, 0.17% hits; also: plate controls were buffer without enzyme for full effect and enzyme alone for no effect
# BoNT F protease: inhibitors of Botulinum neurotoxin F light chain protease | AID 588497 | Multiplex microsphere protease cleavage assay, flow cytometry | inhibition, % at 10 µM | 360,000 compounds, 0.22% hits; in the data active = inhibition above about 35%, passing the limit was not always enough; inconclusive = no clear call, values can overlap the other calls; also: plate controls were buffer without enzyme for full effect and enzyme alone for no effect
# Anthrax LF inh2: anthrax lethal factor protease inhibition. P15917. 360,000 compounds, 0.12% hits. multiplex microsphere protease cleavage assay, LF. inhibition, % at 10 µM; also: plate controls were buffer without enzyme for full effect and enzyme alone for no effect
# Target sequence (P15917 whole entry, looked up): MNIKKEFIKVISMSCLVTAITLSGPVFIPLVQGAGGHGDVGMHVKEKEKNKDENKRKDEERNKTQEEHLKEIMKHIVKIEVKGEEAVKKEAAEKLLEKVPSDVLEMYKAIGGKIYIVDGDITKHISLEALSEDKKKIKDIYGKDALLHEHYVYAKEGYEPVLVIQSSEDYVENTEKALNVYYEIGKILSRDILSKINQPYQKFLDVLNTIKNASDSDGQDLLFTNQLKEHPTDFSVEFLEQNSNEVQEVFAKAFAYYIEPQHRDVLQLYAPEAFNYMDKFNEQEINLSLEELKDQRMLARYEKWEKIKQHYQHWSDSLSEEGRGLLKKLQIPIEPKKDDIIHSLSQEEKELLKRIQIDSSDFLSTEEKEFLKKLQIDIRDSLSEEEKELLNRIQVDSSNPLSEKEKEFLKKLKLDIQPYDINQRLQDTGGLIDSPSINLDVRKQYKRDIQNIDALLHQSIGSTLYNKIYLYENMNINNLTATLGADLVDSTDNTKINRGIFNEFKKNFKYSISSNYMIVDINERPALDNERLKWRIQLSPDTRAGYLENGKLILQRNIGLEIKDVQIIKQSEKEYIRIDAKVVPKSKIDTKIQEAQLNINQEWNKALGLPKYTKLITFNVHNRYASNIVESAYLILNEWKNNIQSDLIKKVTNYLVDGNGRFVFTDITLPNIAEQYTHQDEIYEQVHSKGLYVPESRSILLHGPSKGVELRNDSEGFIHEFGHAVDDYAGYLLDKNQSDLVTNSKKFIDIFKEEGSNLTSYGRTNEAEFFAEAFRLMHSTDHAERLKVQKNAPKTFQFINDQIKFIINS
# Starred values were filed as active, the others as inactive; ? = inconclusive. Rule as the data show it, unless noted: active = inhibition above about 30%; inconclusive = no clear call, values can overlap the other calls; inactive = below that.
SMILES,Autofluor counter,BoNT-A LC inh2,BoNT F protease,Anthrax LF inh2
CC1CCN(S(=O)(=O)c2cccc(S(=O)(=O)N3CCOCC3)c2)CC1,16191*,0.5,-2.3,-0.7
O=C(c1cccn2c(=O)c3cc(Br)ccc3nc12)N1CCN(c2ccccn2)CC1,18386*,7.1,11.2,0.8
CCOC(=O)CSc1cn2c(n1)CCC2,24514*,-3.6,-5.1,-2.7
COC(=O)c1cccc(S(=O)(=O)N2CCC(NC(=O)Nc3cccc(F)c3)CC2)c1,17460*,-2.5,-7.5,-2.5
CCOC(=O)c1ccc(NC(=O)CN2C(=O)CNC2=O)cc1,23272*,-3.0,-2.8,0.1
Cc1ccc(NC(=O)c2cc(S(=O)(=O)N3CCCCC3)ccc2N2CCOCC2)cc1,3866,0.6,-4.9,1.0
O=C(NC(=O)c1cccc(OC(F)(F)C(F)F)c1)OC1CCS(=O)(=O)C1 (stereo not given),24101*,-0.4,0.8,1.4
CC1CCN(S(=O)(=O)c2cc3c4c(c2)C(C)C(=O)N4CCC3)CC1 (stereo not given),5483,0.5,13.5,1.8
COc1ccc(NC(C)C(=O)Nc2ccc(C#N)cc2)cc1Cl (stereo not given),22894*,?,-5.4,-2.5
Cc1c(Cl)cccc1NC(=S)N1CCN(Cc2ccccc2)CC1,23770*,-0.1,1.1,2.0
COc1ccc(OC)c(-n2c(O)c(C=NCc3ccc4c(c3)OCO4)c(=O)[nH]c2=O)c1,16727*,-1.3,-2.6,-0.8
Cn1cccc1C(=O)NS(=O)(=O)c1ccccc1Cl,13674,?,12.7,-7.0
O=C(COC(=O)/C=C/c1ccc(C(F)(F)F)cc1)NCc1ccco1,5057,0.7,7.0,0.1
Nc1cc(-c2ccc(Br)cc2)nc2cc(-c3ccccc3)nn12,4810,-0.2,-2.9,-0.4
C=CCn1c(N)c(C(=O)NCc2ccco2)sc1=S,21000*,-1.9,-2.9,-5.9
Cc1ccccc1N/N=C/c1c(C)nc2ccccn12,4203,-0.4,-15.6,-4.0
CCOC(=O)c1ccc(NC(=O)Cn2cccc2)cc1,22123*,1.5,0.4,-10.0
Cc1cccn2c(CNCCc3ccco3)c(C(=O)N3CCOCC3)nc12,?,-0.9,-2.3,-2.8
Cc1nnc(SCc2ccc3c(c2)OCO3)s1,21079*,2.8,3.2,-8.0
O=C(Nc1ccc(Cl)c([N+](=O)[O-])c1)c1ccc(NCCCN2CCOCC2)c([N+](=O)[O-])c1,23261*,0.7,-2.0,-2.3
Cc1ccc(-c2[nH]nc(N)c2N=Nc2cccc(Cl)c2C)cc1,4762,-1.7,-17.9,-5.7
COCCNc1cc(C)nc2c3c(C)cc(C)nc3nn12,23058*,-0.8,-0.4,-1.1
CC(C)(C)c1ccc(-c2nc3c(C#N)c(-c4ccc5c(c4)OCO5)ccn3n2)cc1,20531*,-0.8,-3.8,0.1
CCOC(=O)c1cccc(NC(=O)c2cc3sccc3n2C)c1,26158*,?,-12.0,-3.7
CCN(c1ccc(NC(=O)COC(=O)c2ccc(S(=O)(=O)N3CCCC3)cc2)cc1)C(C)C,24507*,-2.6,-9.6,-4.6
SMILES,Autofluor counter,BoNT-A LC inh2,BoNT F protease,Anthrax LF inh2
Cc1ccc(SCC(=O)NNC(=O)C2CCCCC2)cc1,20856*,?,-0.6,-3.1
Oc1ccc(C(=S)N2CCCCC2)cc1Cl,24104*,-1.6,-5.8,-1.9
COc1ccc(C(=O)NNC(=O)CSc2nnc(COc3ccc4ccccc4c3)n2C)cc1,15630,2.2,2.1,-1.4
Cc1cc(NC(=O)CSc2nnc(-c3ccco3)n2Cc2ccccc2)no1,3763,-1.2,-13.3,3.5
CCOC(=O)C(Oc1ccc2c(-c3ccccc3)cc(=O)oc2c1C)c1ccccc1 (stereo not given),2216,-0.4,-3.3,-1.2
CC1CN(S(=O)(=O)c2ccc(C(=O)N(CCCN(C)C)c3nc4c(Cl)cccc4s3)cc2)CC(C)O1 (stereo not given),4857,-3.0,0.6,-1.7
COc1cc(NC(=O)c2ccco2)c(OC)cc1NC(=O)CCC(=O)Nc1cc(C)cc(C)c1,20576*,-3.0,-5.0,-1.5
COc1ccccc1NC(=O)CSc1nc(=O)n(Cc2ccncc2)c2c1CCCC2,5410,0.0,1.7,-1.3
O=C(Nc1ccccc1C(=O)NC1CCCCC1)c1ccccc1,4867,2.8,8.0,0.5
COC(=O)[C@H]1C[C@H](OC(=O)Nc2cccs2)[C@@]2(O)CN(S(=O)(=O)c3ccc(C)cc3)CC2[C@H]1C(=O)OC (stereo not given in full),2916,-0.1,-3.8,-2.0
COc1ccc(Cc2nnc(SCC(=O)Nc3ccc(N4CCOCC4)cc3)o2)cc1,5501,0.8,10.4,2.9
CCN(CC)c1nc(Nc2ccccc2)nc(Oc2ccc(C(=O)OC)cc2)n1,8534,-1.2,-13.0,-6.5
Cc1ccc(NC(=O)c2ccccc2OCC(=O)c2ccc(F)cc2)cc1,6941,2.1,23.3,3.8
CN(C)S(=O)(=O)c1cccc(NC(=S)Nc2cc(Cl)cc(Cl)c2)c1,23036*,?,-2.1,-0.8
Cc1[nH]c2ccccc2c1/C=C(\C#N)S(=O)(=O)c1ccccc1,20697*,0.1,-2.5,-2.1
Cc1ccc(S(=O)(=O)N2CCN(C(=O)COC(=O)COc3ccc(Cl)cc3C)CC2)c(C)c1,?,-4.9,-14.0,-5.1
CSc1nsc(SCC(=O)Nc2ccccc2)n1,3479,-0.9,3.4,-6.5
O=C(Nc1ccncc1)c1cn(-c2ccccc2)nc1-c1cccs1,?,-1.4,-21.3,-1.6
CCOc1ccccc1-n1c(SCC(=O)N2CCCC2)nnc1-c1ccc(O)cc1,10502,-0.9,-1.0,0.2
CCc1nc(Nc2ccncc2)c2oc3ccccc3c2n1,20587*,-0.1,-1.7,-1.3
COc1ccc(CNC(=O)COc2ccc([N+](=O)[O-])cc2)cc1,19432*,2.3,5.4,-9.1
CC1(C)CC(=O)c2c(O)cc(O)cc2O1,22477*,0.4,-3.0,-5.3
CC1Cc2cc(/C(O)=C3/C(=O)C(=O)N(CCN4CCOCC4)C3c3ccc([N+](=O)[O-])cc3)ccc2O1 (stereo not given),5744,-0.1,0.2,-4.5
CCCCOC(=O)c1ccc(O)cc1,3585,-1.6,-21.7,2.8
C=CCn1c(=NC(=O)c2ccc(S(=O)(=O)N3CCCc4ccccc43)cc2)sc2cc(S(N)(=O)=O)ccc21,10353,1.6,18.5,37.2*
SMILES,Autofluor counter,BoNT-A LC inh2,BoNT F protease,Anthrax LF inh2
OC[C@@H]1CN(C2CCCC2)C[C@H](n2cnc3c(NC4CC4)ncnc32)O1,4025,-0.1,-6.1,-3.5
Cc1cc(C)c(S(=O)(=O)ON2C(=O)c3ccccc3C2=O)cc1C,23962*,?,-0.1,-2.8
CCC(NC(=O)COc1cc2c(c3oc(=O)c(C)c(C)c13)CCC(C)(C)O2)C(=O)O (stereo not given),3512,0.2,7.7,2.4
CCCCn1nnnc1NCc1ccc(N(CC)CC)cc1,23951*,-1.7,-3.2,-3.5
COc1cc(C(=O)OCC(=O)Nc2ccccc2C(=O)NC2CC2)c([N+](=O)[O-])cc1OC,2879,-0.3,-3.7,0.0
CCOc1cc(C2C(C#N)=C(N)OC(C)=C2C(C)=O)c(Br)c(Br)c1OC(C)C (stereo not given),21864*,3.0,3.9,0.2
CC1CN(c2nc3c(c(=O)n(C)c(=O)n3C)n2Cc2c(Cl)cccc2Cl)CC(C)O1 (stereo not given),4723,-0.1,2.8,0.3
CC1NC(=O)c2ccccc2-n2c1nc1ccc(F)cc1c2=O (stereo not given),4759,-0.8,-1.6,-3.0
CCc1ccc(-n2ccc(=O)c(C(=O)O)n2)cc1,4144,-1.9,22.5,-1.2
